Data: PubChem BioAssay (NCI)
Several values for one entry are separate records, joined by “and”; a condition that tells them apart may be missing. Identical values can stand only once. The panel holds about 83,000 compounds, 20% with a hit somewhere; the sample as a whole holds those more often.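 Each cell line was grown in a 96-well plate and treated with one concentration of compound for 48 hours. Values below 10 were considered active.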 Activity calls are given as the source filed them.

What was measured:
Test in all cases: NCI-60 one-dose screen, 48 h (100 = growth as untreated, 0 = no growth, -100 = all killed)
SK-MEL-2 melanoma = tested on: SK-MEL-2 melanoma
EKVX NSCLC = tested on: EKVX NSCLC
SN12C renal = tested on: SN12C renal
UO-31 renal = tested on: UO-31 renal
TK-10 renal = tested on: TK-10 renal
ACHN renal = tested on: ACHN renal
CAKI-1 renal = tested on: CAKI-1 renal
A498 renal = tested on: A498 renal
CCRF-CEM leukemia = settings: 10 µM unless noted
MOLT-4 leukemia = tested on: MOLT-4 leukemia

Measured: growth

CN(C)CCOc1ccc2c(c1)C(=O)/C(=C\c1ncc([N+](=O)[O-])n1C)C2
active: SK-MEL-2 melanoma; 10 µM unless noted -72.5% | EKVX NSCLC; 10 µM unless noted -18.9% | SN12C renal; 10 µM unless noted 0.0262% | UO-31 renal; 10 µM unless noted -36.7% | TK-10 renal; 10 µM unless noted -9.94% | ACHN renal; 10 µM unless noted -31.9% | CAKI-1 renal; 10 µM unless noted -19.2% | A498 renal; 10 µM unless noted -88% | CCRF-CEM leukemia -61.1% | MOLT-4 leukemia; 10 µM unless noted -32.1%

Cc1ccc(C(=Nc2ccccc2)N=P(c2ccccc2)(c2ccccc2)c2ccccc2)cc1
active: SK-MEL-2 melanoma; 10 µM unless noted -51.8% | EKVX NSCLC; 10 µM unless noted -16.8% | SN12C renal; 10 µM unless noted -10.1% | UO-31 renal; 10 µM unless noted -79.6% | TK-10 renal; 10 µM unless noted -23.4% | ACHN renal; 10 µM unless noted 2.97% | CAKI-1 renal; 10 µM unless noted -32.1% | A498 renal; 10 µM unless noted -56.7% | CCRF-CEM leukemia -30.2% | MOLT-4 leukemia; 10 µM unless noted 1.64%

CC(=O)C(=Cc1ccc(C=C(C(C)=O)C(C)=O)cc1)C(C)=O
active: UO-31 renal; 10 µM unless noted -12.2% | TK-10 renal; 10 µM unless noted 5.12% | ACHN renal; 10 µM unless noted -33.5% | CAKI-1 renal; 10 µM unless noted -50.7% | CCRF-CEM leukemia -5.86% | MOLT-4 leukemia; 10 µM unless noted 6.74%
inactive: SK-MEL-2 melanoma; 10 µM unless noted 70.8% | EKVX NSCLC; 10 µM unless noted 94.2% | SN12C renal; 10 µM unless noted 17.4% | A498 renal; 10 µM unless noted 94.1%

O=C1C2=C(Nc3cc([N+](=O)[O-])ccc3N2)OC1c1c2ccccc2cc2ccccc12 (centres undefined)
inactive: SK-MEL-2 melanoma; 10 µM unless noted 87.4% | EKVX NSCLC; 10 µM unless noted 43.6% | SN12C renal; 10 µM unless noted 30.6% | UO-31 renal; 10 µM unless noted 28.3% | TK-10 renal; 10 µM unless noted 73.5% | ACHN renal; 10 µM unless noted 51.4% | CAKI-1 renal; 10 µM unless noted 53.1% | A498 renal; 10 µM unless noted 104%
active: CCRF-CEM leukemia 9.72% | MOLT-4 leukemia; 10 µM unless noted 8.22%

Nc1ccc(SSc2ccc(N)cc2)cc1
inactive: SK-MEL-2 melanoma; 10 µM unless noted 91.6% | EKVX NSCLC; 10 µM unless noted 106% | SN12C renal; 10 µM unless noted 101% | UO-31 renal; 10 µM unless noted 73.6% | TK-10 renal; 10 µM unless noted 111% | ACHN renal; 10 µM unless noted 93.5% | CAKI-1 renal; 10 µM unless noted 98.5% | A498 renal; 10 µM unless noted 103% | CCRF-CEM leukemia 106% | MOLT-4 leukemia; 10 µM unless noted 96.1%

O=C(O)c1c(Cl)c(Cl)c(Cl)c(Cl)c1-c1c2cc(I)c(=O)c(I)c-2oc2c(I)c(O)c(I)cc12
active: SK-MEL-2 melanoma; 100 µM -40.2% | EKVX NSCLC; 100 µM -19.9% | SN12C renal; 100 µM 2.38% | ACHN renal; 100 µM -80.7% | MOLT-4 leukemia; 100 µM -50.2%
inactive: SK-MEL-2 melanoma; 10 µM 110% and 108% and 73.8% | EKVX NSCLC; 10 µM 98.6% and 98.8% and 91.3% | SN12C renal; 10 µM 99.1% and 95.2% and 98.3% | UO-31 renal; 10 µM 102% and 72.9% and 84% | UO-31 renal; 100 µM 49.8% | TK-10 renal; 10 µM 108% and 116% and 84.5% | TK-10 renal; 100 µM 36.6% | ACHN renal; 10 µM 100% and 98.7% and 89.6% | CAKI-1 renal; 10 µM 107% and 102% and 90% | CAKI-1 renal; 100 µM 42.9% | A498 renal; 10 µM 300% and 106% | A498 renal; 100 µM 37.1% | MOLT-4 leukemia; 10 µM 110% and 106% and 91.4%

CC(=Nc1ccc(N(C)C)cc1)c1ccccc1
inactive: SK-MEL-2 melanoma; 10 µM unless noted 78.4% | EKVX NSCLC; 10 µM unless noted 58.6% | SN12C renal; 10 µM unless noted 50.4% | UO-31 renal; 10 µM unless noted 55% | TK-10 renal; 10 µM unless noted 72.6% | ACHN renal; 10 µM unless noted 59.8% | CAKI-1 renal; 10 µM unless noted 79.8% | A498 renal; 10 µM unless noted 70.4% | CCRF-CEM leukemia 52.2% | MOLT-4 leukemia; 10 µM unless noted 66.7%

CCOC(=O)/C(=C\c1ccc(-c2ccccc2)cc1)C(C)=O
inactive: SK-MEL-2 melanoma; 10 µM unless noted 104% | EKVX NSCLC; 10 µM unless noted 99.2% | SN12C renal; 10 µM unless noted 89.9% | UO-31 renal; 10 µM unless noted 82.7% | TK-10 renal; 10 µM unless noted 86.1% | ACHN renal; 10 µM unless noted 104% | CAKI-1 renal; 10 µM unless noted 98.7% | A498 renal; 10 µM unless noted 92.2% | CCRF-CEM leukemia 107% | MOLT-4 leukemia; 10 µM unless noted 107%

O=C(Nc1c(Cl)cccc1Cl)Oc1cccc2cccnc12
inactive: SK-MEL-2 melanoma; 10 µM 79.8% | SK-MEL-2 melanoma; 100 µM 25.9% | SN12C renal; 10 µM 53.9% | SN12C renal; 100 µM 33.1% | UO-31 renal; 10 µM 17% | TK-10 renal; 10 µM 58.8% | TK-10 renal; 100 µM 22.4% | ACHN renal; 10 µM 38.8% | ACHN renal; 100 µM 12.1% | A498 renal; 10 µM 98.2% | A498 renal; 100 µM 94.5% | MOLT-4 leukemia; 10 µM 16.6%
active: EKVX NSCLC; 10 µM unless noted -9.97% [100 µM] | UO-31 renal; 100 µM 6.51% | CCRF-CEM leukemia 8.09% [100 µM] | MOLT-4 leukemia; 100 µM 8.36%

O=[N+]([O-])c1ccc2c(N=Nc3ccc4ccccc4c3O)c(O)cc(S(=O)(=O)O)c2c1
inactive: SK-MEL-2 melanoma; 10 µM unless noted 102% | EKVX NSCLC; 10 µM unless noted 95.2% | SN12C renal; 10 µM unless noted 99.4% | UO-31 renal; 10 µM unless noted 62.6% | TK-10 renal; 10 µM unless noted 91.6% | ACHN renal; 10 µM unless noted 78.7% | CAKI-1 renal; 10 µM unless noted 60.1% | A498 renal; 10 µM unless noted 108% | CCRF-CEM leukemia 63.6% | MOLT-4 leukemia; 10 µM unless noted 91.7%

c1ccc2c(c1)Nc1cc3ccccc3cc1N2
inactive: SK-MEL-2 melanoma; 10 µM unless noted 84% | EKVX NSCLC; 10 µM unless noted 56.4% | SN12C renal; 10 µM unless noted 54.6% | UO-31 renal; 10 µM unless noted 17.6% | TK-10 renal; 10 µM unless noted 93.3% | ACHN renal; 10 µM unless noted 27% | CAKI-1 renal; 10 µM unless noted 38% | A498 renal; 10 µM unless noted 81.9% | CCRF-CEM leukemia 26.5% | MOLT-4 leukemia; 10 µM unless noted 20.9%
